Source: PubChem BioAssay (NCI)
About 83,000 compounds went through this panel and 20% of them were active in at least one assay; those are over-represented in the sample as a whole.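 Results are percent growth after 48 hours of single-concentration exposure. 100 means growth as in untreated cells, lower positive values show inhibition; negative values down to -100 show cell death.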 A number with no mark means an inactive call. Calls of active or inactive are those of the source. How the source made its calls: active means growth percent below 10; inactive means the rest.

Columns and labels:
Assay in all cases: NCI-60 one-dose screen, 48 h (100 = growth as untreated, 0 = no growth, -100 = all killed)
Details in all cases: 10 µM unless noted
RPMI-8226 leukemia = test system: RPMI-8226 leukemia
OVCAR-8 ovarian = test system: OVCAR-8 ovarian
OVCAR-5 ovarian = test system: OVCAR-5 ovarian
OVCAR-4 ovarian = test system: OVCAR-4 ovarian
SK-OV-3 ovarian = test system: SK-OV-3 ovarian
OVCAR-3 ovarian = test system: OVCAR-3 ovarian
HS 578T breast = test system: HS 578T breast
NCI/ADR-RES ovarian = test system: NCI/ADR-RES ovarian
T-47D breast = test system: T-47D breast
BT-549 breast = test system: BT-549 breast
MDA-MB-435 melanoma = test system: MDA-MB-435 melanoma
SW-620 colon = test system: SW-620 colon
MCF7 breast = test system: MCF7 breast
HCT-116 colon = test system: HCT-116 colon
KM12 colon = test system: KM12 colon
IGROV1 ovarian = test system: IGROV1 ovarian
HCC-2998 colon = test system: HCC-2998 colon

SMILES | growth (RPMI-8226 leukemia) | growth (OVCAR-8 ovarian) | growth (OVCAR-5 ovarian) | growth (OVCAR-4 ovarian) [%] | growth (SK-OV-3 ovarian) | growth (OVCAR-3 ovarian) | growth (HS 578T breast) [%] | growth (NCI/ADR-RES ovarian) | growth (T-47D breast) | growth (BT-549 breast) | growth (MDA-MB-435 melanoma) | growth (SW-620 colon) | growth (MCF7 breast) | growth (HCT-116 colon) | growth (KM12 colon) | growth (IGROV1 ovarian) | growth (HCC-2998 colon)
O=S(=O)(NCCNc1nccc(-c2c(-c3cccc(O)c3)nc3sccn23)n1)c1ccc(F)cc1 | 76.2% | 67.6% | 107% | 103 | 85.9% | 86.8% | 83 | 97.9% | 85.3% | 79.3% | 29.4% | 103% | 38.2% | 45.9% | 56.6% | – | –
C=C[C@@H]1C[C@H](O)Cc2ccccc2N1 | 89.9% | 103% | 106% | – | 114% | 125% | 104 | 106% | 118% | 113% | 107% | 105% | 105% | 113% | 109% | 124% | 99.6%
Cc1ccc2ccccc2c1C[n+]1ccccc1 | 80.9% | 91.7% | 116% | 91.5 | 100% | 102% | 95.1 | 104% | 109% | 79.8% | 102% | 99.7% | 93.9% | 101% | 87.8% | – | 95.2%
CCCCCCCC/C=C/CCCCCCCC1=NC(C)(C)CN1C(C)(C)CO | -21.7% (active) | 37.1% | 65.1% | 42.5 | 70.3% | 55.4% | 65.9 | 56% | -10.2% (active) | 76.3% | -18.9% (active) | -85.1% (active) | -44.3% (active) | -99.4% (active) | -91.5% (active) | – | -93.4% (active)
CC1=NC2=CC=CC3=NC(C(Cl)(Cl)Cl)=NC(=N1)N23 | 50.3% | 84.9% | 112% | 73 | 87.3% | 34.8% | 62.6 | 81.6% | 61.4% | 45.9% | 77.9% | 78.4% | 62.7% | 68.3% | 85.5% | – | 57.5%
Cn1c(=O)c2[nH]c(C3CC=CCC3)nc2n(C)c1=O (stereo unspecified) | – | 106% | 94.7% | 111 | 99.1% | 105% | 97.7 | 112% | – | 108% | 106% | 101% | 102% | 106% | 108% | 111% | 104%
Cc1ccc(C(=O)C2=Cc3cc4ccccc4n3Cc3cnnn32)cc1 | 99.9% | 106% | 96.2% | 104 | 99.6% | 109% | – | 108% | 77.8% | 89.4% | 71.7% | 105% | 90.9% | 94.1% | 83.4% | 104% | 98.7%
O=C1Nc2ccc(Cl)cc2C12Nc1cc(Cl)ccc1S2 (stereo unspecified) | – | 99.2% | 113% | – | 108% | 72% | 144 | 82.5% | 33.8% | 80% | 91.4% | 98.9% | 43.4% | 61.2% | 70.7% | – | 78.9%
COc1ccc(C2=Nn3c(nnc3-n3nc(C)cc3C)SC2)cc1 | 20.9% | 17.6% | 48.7% | 61.1 | -3.05% (active) | -47.9% (active) | – | 10.7% | 77.6% | 18.6% | -16.1% (active) | 21.7% | 16.9% | 5.57% (active) | 10% | 32.2% | 4.24% (active)
CN(C)c1cccc2c(S(=O)(=O)/N=C(\N)Nc3nc4ccccc4s3)cccc12 | 62% | 70.6% | 84.2% | 82.4 | 46.6% | 8.44% (active) | 68 | 48% | 39.6% | 47.5% | -11.5% (active) | – | 29.6% | 42.4% | 35.7% | – | 70.4%
C=C1CCC2C3(C)COC(c4ccccc4)OC3CCC2(C)C1/C=C/C1=CCOC1=O (stereo unspecified) | -36.8% (active) | 32.9% | 78.7% | 50 | 72.4% | – | – | 26.2% | 72.2% | -18.3% (active) | 31.4% | – | 31.8% | 8% (active) | 28.7% | 30.6% | 111%
C=C(C)[C@@H]1C[C@@H]2Cc3cc(F)ccc3N1O2 | 65.2% | 97.1% | 93.8% | 101 | 104% | 112% | – | 99.6% | 107% | 106% | 104% | 98.6% | 95.6% | 98.2% | 103% | 108% | 93.9%
COc1cc(/C(C#N)=C/c2ccc3c(c2OC)OCO3)cc2c1OCO2 | 32.3% | 28.8% | 42.7% | 56.3 | 16.2% | -36% (active) | – | -7.38% (active) | 52.7% | 71.7% | -39.4% (active) | 19.8% | 21.4% | 16.7% | 17.4% | 37.7% | 12.8%
COc1ccc(Nc2[nH]n3c(=O)cc(C)nc3c2C(N)=O)c(OC)c1 | – | 97.4% | 113% | – | 88.3% | 106% | 99.2 | 103% | 79.8% | 95.3% | 114% | 93.3% | 92.7% | 97.8% | – | 107% | 108%
O=c1cc/c(=N\Nc2ccccc2)c(=O)/c1=N/Nc1ccccc1 | 18.9% | 109% | 107% | 107 | 109% | – | – | 95.2% | 92.8% | 102% | 126% | 98.6% | 78.4% | 90.1% | 94.1% | 60.1% | 99%
CCCCCCCCN(CCCCCCCC)CCCCCCNc1cc(OC)cc2cccnc12 | 52.3% | 73.3% | 92.4% | 82.7 | 102% | – | 111 | 80.2% | 104% | 79.7% | 95.2% | 10.8% | 61.7% | -30.1% (active) | 58.9% | 78.7% | 93.4%
O=S(=O)(NCCNc1nccc(-c2c(-c3ccc(O)cc3)nc3sccn23)n1)c1cccc2ccccc12 | – | 95.4% | 114% | 91.6 | 106% | 117% | 110 | 102% | 94.4% | 108% | 106% | 107% | 96.8% | 108% | 109% | 105% | –
Nc1cc2c([nH]c[n+]2CC#CCCl)c(SCC#CCCl)n1 | -2.17% (active) | 0.0129% (active) | -76.9% (active) | – | -21.7% (active) | -21.1% (active) | 47.3 | -24.2% (active) | -60.1% (active) | -91.2% (active) | -34.2% (active) | -27.2% (active) | – | -98.6% (active) | -80.2% (active) | -57% (active) | -96.9% (active)
